Ten molecules from PubChem BioAssay (EPA / NIEHS) can be followed below.

“And” between values parts separate entries of the source, which are not always exact repeats. Equal values may be shown once. Inconclusive results are not listed. The source made the active and inactive calls. How the source made its calls, unless noted: active means hit-call score of the fitted dose curve at least 0.9, where 1 is the maximum; inconclusive means response in the unintended direction; inactive means score below 0.9.

Assay [1] is described as follows: TOX21_p53_BLA_p2_viability: Viability Assessment in the Tox21 HCT-116 p53 Agonism Beta-lactamase Assay, Phase 2 (AID 2283591).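 Further: actives lower the ATP signal meaning cytotoxicity.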 The essentials:
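Cytotoxicity readout: CellTiter-Glo ATP luminescence, 30 min at room temperature, after the beta-lactamase read. Cells were HCT116 exposed 16 h at 37C to compounds pin-transferred at 217-fold dilution from DMSO stocks.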

In assay [2] the target is Cellular tumor antigen p53 (Homo sapiens) (UniProt P04637). In words: TOX21_p53_BLA_p2_ratio: Tox21 HCT-116 p53 Agonism Beta-lactamase Assay, Ratio, Phase 2 (AID 2283592). The procedure, abridged: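 First, HCT116 reporter cells settle for 5 h at 37C. Next, DMSO compound solutions are pinned in (217-fold dilution) and left 16 h. Finally, CCF4-AM substrate is loaded 2 h at room temperature and the 460/530 nm ratio read.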
Chain of Cellular tumor antigen p53 (Homo sapiens) (P04637 whole entry, looked up): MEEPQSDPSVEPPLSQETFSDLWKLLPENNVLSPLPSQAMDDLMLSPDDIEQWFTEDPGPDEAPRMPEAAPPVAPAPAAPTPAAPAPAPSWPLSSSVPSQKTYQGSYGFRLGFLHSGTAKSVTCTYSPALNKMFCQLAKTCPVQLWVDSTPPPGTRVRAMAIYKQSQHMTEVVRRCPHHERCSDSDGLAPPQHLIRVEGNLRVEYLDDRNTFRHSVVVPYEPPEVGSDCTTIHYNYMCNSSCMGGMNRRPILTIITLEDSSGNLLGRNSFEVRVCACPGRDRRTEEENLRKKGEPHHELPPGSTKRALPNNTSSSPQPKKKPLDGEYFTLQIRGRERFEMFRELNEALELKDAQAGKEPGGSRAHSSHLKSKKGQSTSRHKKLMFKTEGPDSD

A short description of assay [3]: TOX21_p53_BLA_p3_viability: Viability Assessment in the Tox21 HCT-116 p53 Agonism Beta-lactamase Assay, Phase 3 (AID 2283593).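 Further: cells exposed to compound for 16 h before reading.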 The procedure, abridged: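 Cellular ATP was quantified by CellTiter-Glo luminescence, read after 30 min at room temperature. Beforehand, HCT116 cells (4000/well) received compound 5 h post-seeding, 217-fold diluted from DMSO, then incubated 16 h at 37C.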

Assay [4] has as its target Cellular tumor antigen p53 (Homo sapiens) (UniProt P04637). As to the kind of experiment: TOX21_p53_BLA_p3_ratio: Tox21 HCT-116 p53 Agonism Beta-lactamase Assay, Ratio, Phase 3 (AID 2283596). The procedure, abridged: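 Cells were seeded at 4000/well, rested 5 h at 37C, then dosed with DMSO compound solutions (217-fold dilution) for 16 h. CCF4-AM substrate was loaded for 2 h at room temperature, and the 460/530 nm emission ratio was fitted for gain of signal versus DMSO.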

Assay [5] in a line: TOX21_p53_BLA_p4_viability: Viability Assessment in the Tox21 HCT-116 p53 Agonism Beta-lactamase Assay, Phase 4 (AID 2283597).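 Further: hits lower the luminescence signal meaning cytotoxicity.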 The essentials: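 4000 HCT116 cells per well; 5 h attachment; compounds from DMSO, 217-fold dilution; 16 h at 37C. Then CCF4-AM, 2 h RT, followed by CellTiter-Glo, 30 min RT, luminescence. Decrease = cytotoxicity.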
Assay [6] deals with Cellular tumor antigen p53 (Homo sapiens) (UniProt P04637). In words: TOX21_p53_BLA_p5_ratio: Tox21 HCT-116 p53 Agonism Beta-lactamase Assay, Ratio, Phase 5 (AID 2283599). The procedure, abridged: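 Beta-lactamase reporter ratio (blue 460 nm over green 530 nm, 405 nm excitation) after 2 h CCF4-AM loading, in HCT-116 cells exposed 16 h at 37 C to compounds pinned at 217-fold dilution. Increases relative to DMSO baseline scored.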

Assay [7] has the same target. As to the kind of experiment: TOX21_p53_BLA_p4_ratio: Tox21 HCT-116 p53 Agonism Beta-lactamase Assay, Ratio, Phase 4 (AID 2283601). The essentials:
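Signal is the blue/green (460nm/530nm) ratio of cleaved versus uncleaved CCF4-AM substrate, read after 2 h substrate loading. Cells were HCT116 carrying the p53-responsive beta-lactamase reporter, dosed 16 h at 37C, 5% CO2; CellTiter-Glo measured in parallel.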

Assay [8] can be described thus: TOX21_p53_BLA_p5_viability: Viability Assessment in the Tox21 HCT-116 p53 Agonism Beta-lactamase Assay, Phase 5 (AID 2283600). The essentials: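 Decreased CellTiter-Glo luminescence denotes lost viability. Exposure: 16 h at 37C, 5% CO2, with compounds from DMSO stocks diluted 217-fold in wells of 4000 cells.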
Assay [9] concerns the target THRB (gene 7068) (UniProt P10828). In words: TOX21_TRB_BLA_Antagonist_Followup_ratio: Tox21 Thyroid Hormone Receptor beta Antagonism Beta-lactamase (BLA) Follow-Up Assay, Ratio (AID 2283958). The procedure, abridged: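 Cells were plated and allowed to attach for 5 h, then dosed with compounds in DMSO at 11 concentrations for 18 h at 37C. Beta-lactamase reporter activity was measured via CCF4-AM FRET as the 460:530 nm ratio.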

A short description of assay [10]: TOX21_TRB_BLA_Antagonist_Followup_viability: Viability Assessment in the Tox21 Thyroid Hormone Receptor beta Antagonism Beta-lactamase (BLA) Follow-Up Assay (AID 2283961). The procedure, abridged: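 HEK293T cells with GAL4-human TRβ LBD and UAS-bla reporter, 3,000 cells/well in 2% charcoal-stripped FBS medium; 11-point concentrations in triplicate, 18 h at 37C. Viability from ATP by CellTiter-Glo luminescence, 30 min RT, same plates.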

The target of assay [11] is THRB (gene 7068) (UniProt P10828). In words: TOX21_TRB_COA_Antagonist_Followup_ratio: Tox21 Thyroid Hormone Receptor beta Antagonism through Coactivator Recruitment Follow-Up Assay, Ratio (AID 2283967). The essentials: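 Coactivator recruitment to the GST-tagged TRb ligand-binding domain (5.0 nM) was read as the 520/495 nm TR-FRET ratio, using 200 nM fluorescein SRC-2 peptide and 2 nM terbium anti-GST. Scaled between DMSO and T3 wells; loss of signal fitted.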
Chain of THRB (gene 7068) (P10828 whole entry, looked up, the tested form may be a part): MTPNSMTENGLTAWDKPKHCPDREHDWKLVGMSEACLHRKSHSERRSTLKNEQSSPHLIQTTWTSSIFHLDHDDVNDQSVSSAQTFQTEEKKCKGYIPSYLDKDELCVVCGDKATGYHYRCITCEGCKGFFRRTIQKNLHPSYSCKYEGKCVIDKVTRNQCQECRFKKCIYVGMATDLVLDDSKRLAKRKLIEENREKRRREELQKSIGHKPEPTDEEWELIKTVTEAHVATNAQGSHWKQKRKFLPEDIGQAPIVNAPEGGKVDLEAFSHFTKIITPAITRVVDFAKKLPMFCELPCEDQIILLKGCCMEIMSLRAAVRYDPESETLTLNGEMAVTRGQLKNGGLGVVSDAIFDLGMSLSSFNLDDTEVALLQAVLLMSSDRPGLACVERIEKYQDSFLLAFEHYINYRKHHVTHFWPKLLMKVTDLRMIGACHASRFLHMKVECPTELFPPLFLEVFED

Assay [12] is described as follows: TOX21_TR_RXR_BLA_Antagonist_Followup_viability: Viability Assessment in the Tox21 Thyroid Hormone Receptor beta Retinoid X Receptor alpha (RXRa) Antagonism Beta-lactamase (BLA) Follow-Up Assay (AID 2283979). The procedure, abridged: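 Follow-up compounds (11 concentrations, triplicate) were incubated 16 h at 37C/5% CO2 with HEK293T RXRa-bla cells seeded at 2,500/well in charcoal-stripped-serum medium. ATP content by CellTiter-Glo luminescence gave viability; curves fitted in both directions against DMSO.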

Assay [13] concerns the target Thyroid hormone receptor alpha (Rattus norvegicus) + Thyroid hormone receptor beta (Rattus norvegicus) (UniProt P18113+P63059). As to the kind of experiment: TOX21_TR_LUC_GH3_Antagonist_Followup: Tox21 GH3 Thyroid Hormone Receptor Antagonism Luciferase Follow-Up Assay (AID 2283942). The essentials:
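Loss of T3-driven (1.0 nM final) reporter activity in GH3 cells was read by ONE-Glo luminescence after 24 h incubation at 37C; 15-point compound series spanned 92 uM to 5nM final, 1,500 cells/well.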

Assay [14] can be described thus: CCTE_Harrill_HTTr_Viability_MCF7: CCTE's 6-hour Cell Viability Assessment for the High-Throughput Transcriptomics (HTTr) Platform, in MCF-7 cells cultured in DMEM + 10% fetal bovine serum, Harrill Lab (AID 2284010; active means hit-call score of the fitted dose curve at least 0.9, where 1 is the maximum; inactive means score below 0.9). The essentials: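 Read-out is propidium iodide gain of signal by high-content imaging, reflecting membrane integrity loss. Measurements are taken 6 h after dosing, eight concentrations per chemical, with DMSO serving as baseline for bidirectional curve fitting.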

A short description of assay [15]: CCTE_Harrill_HTTr_Apoptosis_MCF7: CCTE's 6-hour Apoptosis Assessment for the High-Throughput Transcriptomics (HTTr) Platform, in MCF-7 cells cultured in DMEM + 10% fetal bovine serum, Harrill Lab (AID 2284011; active means hit-call score of the fitted dose curve at least 0.9, where 1 is the maximum; inactive means score below 0.9). The procedure, abridged: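 MCF-7 cells in DMEM + 10% FBS exposed 6 h to chemicals over an eight-point dilution series. Caspase-3/7 activation imaged by high-content CellEvent Green staining; fitted bidirectionally versus DMSO.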

Take `CC[C@H](NC(C)C)[C@H](O)c1ccc(O)c2[nH]c(=O)ccc12`: the result in [1], in assay [2], in assay [3], in assay [4], in assay [5] and in [6] was inactive. Also, the result in assay [7] was inactive.

A word on the AC50: it is the concentration giving half of the maximal activity seen. Turning to `O=C(O)c1cccc(-c2noc(-c3ccccc3F)n2)c1`, the molecule was classed as inactive in [1], in assay [2], in [3], in assay [4], in assay [6] and in assay [8]. The outcome in assay [9], in assay [10], in assay [11] and in assay [12] was inactive. For the same molecule, the AC50 in assay [5] is 23 µM (active).

As for `Cc1nc(Nc2ncc(C(=O)Nc3c(C)cccc3Cl)s2)cc(N2CCN(CCO)CC2)n1`, the result in [1] and in assay [8] was inactive. Further, the AC50 in assay [2] is 26.8 µM (active); in [3], 33.4 µM (active); in assay [4] it was 36.5 µM (active); in [5], 35.5 µM (active); in assay [6] it was 32.7 µM (active); in assay [7], 22.8 µM (active).

Consider `OCC(O)CS` (stereo not given), for which the call in assay [1], in assay [2], in assay [3], in assay [4], in assay [5] and in [6] was inactive. Besides, the result in assay [7] was inactive.

`COc1cc2c(Nc3ccc(Br)cc3F)ncnc2cc1OCC1CCN(C)CC1`: the call in [1], in [2], in [3], in assay [4], in assay [5] and in [6] was inactive. Also, the outcome in assay [8] and in [7] was inactive.

Regarding `CCc1cc(Cl)c(OC)c(C(=O)NC[C@@H]2CCCN2CC)c1O`, the molecule was classed as inactive in assay [1], in assay [2], in assay [3], in assay [4], in assay [5] and in assay [6]. Besides, the call in [8], in assay [7], in assay [9], in [10], in assay [11] and in assay [12] was inactive.

In the case of `CN1C[C@H](C(=O)N[C@]2(C)O[C@@]3(O)[C@@H]4CCCN4C(=O)[C@H](Cc4ccccc4)N3C2=O)C[C@@H]2c3cccc4[nH]cc(c34)C[C@H]21`, the molecule was called inactive in assay [1], in [2], in assay [3], in assay [4], in assay [5] and in assay [6]. In addition, in assay [7], the result was inactive.

For the molecule `Nc1c2ccccc2nc2ccccc12`, the molecule was called inactive in assay [1], in assay [3], in assay [5], in assay [8], in [10] and in assay [11]. The AC50 is 2.18 µM (active) and 2.99 µM (active) in assay [2]; 5.09 µM (active) and 6.02 µM (active) in assay [4]; 3.58 µM (active) and 3.94 µM (active) in [6]; 2.28 µM (active) and 5.34 µM (active) in [7]; 6.25 µM (active) in assay [13]; 10.6 µM (active) in assay [12].

Turning to `COc1cc2ncnc(Nc3ccc(F)c(Cl)c3)c2cc1OCCCN1CCOCC1`, the call in [1], in [2], in assay [3], in assay [4], in assay [6] and in assay [8] was inactive. The result in assay [7] was inactive. Also, the AC50 in assay [5] was 40.7 µM (active).

Take `CC(=O)NCCCS(=O)(=O)O`: the molecule was classed as inactive in assay [1], in assay [2], in assay [3], in assay [4], in assay [5] and in assay [6]. For the same molecule, the molecule was called inactive in assay [8], in assay [7], in assay [14] and in [15].
